In PubChem BioAssay (NCI):
The panel holds about 83,000 compounds, 20% with a hit somewhere; the sample as a whole holds those more often.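 Plates (96-well) were seeded with cells, treated with compound at one concentration, and incubated for 48 hours before percent growth was determined.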 Activity calls are given as the source filed them. Rule for the calls: active = growth percent below 10; inactive = the rest.

Experiments:
Assay in all cases: NCI-60 one-dose screen, 48 h (100 = growth as untreated, 0 = no growth, -100 = all killed)
Settings in all cases: 10 µM unless noted
T-47D breast = system: T-47D breast
BT-549 breast = system: BT-549 breast
MDA-MB-435 melanoma = system: MDA-MB-435 melanoma
SW-620 colon = system: SW-620 colon
MCF7 breast = system: MCF7 breast
HCT-116 colon = system: HCT-116 colon
HCC-2998 colon = system: HCC-2998 colon
KM12 colon = system: KM12 colon

Measured: growth

Nc1ncc(-c2ccc3ncnc(Nc4cccc(Cl)c4F)c3c2)cn1
inactive: T-47D breast 23.8% | BT-549 breast 61.3% | MDA-MB-435 melanoma 80.4% | SW-620 colon 91.1% | MCF7 breast 38.2% | HCT-116 colon 96.4% | HCC-2998 colon 56.5% | KM12 colon 89.6%

Cc1ccc(S(=O)(=O)NCCNc2nc(Nc3ccc(N4CCN(C)CC4)cc3)nc3ccsc23)cc1
inactive: T-47D breast 102% | BT-549 breast 114% | MDA-MB-435 melanoma 109% | SW-620 colon 103% | MCF7 breast 87.4% | HCT-116 colon 69.7% | HCC-2998 colon 104% | KM12 colon 100%

CCn1c(SCC(=O)Nc2cccc(C(=O)/C=C/c3ccc(Br)cc3)c2)nc2ccccc2c1=O
inactive: T-47D breast 90.7% | BT-549 breast 85.7% | MDA-MB-435 melanoma 99.2% | SW-620 colon 80.9% | MCF7 breast 21.5% | HCT-116 colon 28.4% | HCC-2998 colon 95.3% | KM12 colon 96.5%

CN1CCN(Cc2ccc(NC(=O)c3cncc(C#Cc4cnc5ccc(N6CCN(C)CC6)nn45)c3)cc2C(F)(F)F)CC1
active: MDA-MB-435 melanoma -87.5% | SW-620 colon -74.9% | MCF7 breast -76.2% | HCT-116 colon -20.1% | KM12 colon -78.8%
inactive: T-47D breast 110% | BT-549 breast 73% | HCC-2998 colon 54.8%

Cc1ccc(CSc2nc(-c3ccc(Cl)cc3)c(C#N)c(N3CCNCC3)n2)cc1
inactive: T-47D breast 88.8% | BT-549 breast 91% | MDA-MB-435 melanoma 81.2% | SW-620 colon 83% | MCF7 breast 58.5% | HCT-116 colon 66.9% | HCC-2998 colon 87.2% | KM12 colon 84.7%

COc1ccc(/C=N/NC(=O)c2cn(C3CC3)c3c(OC)c(N4CC5CCCNC5C4)c(F)cc3c2=O)cc1 (stereo not drawn)
inactive: T-47D breast 85.9% | BT-549 breast 112% | MDA-MB-435 melanoma 100% | SW-620 colon 92.1% | MCF7 breast 70.8% | HCT-116 colon 53.6% | HCC-2998 colon 95.4% | KM12 colon 99.7%

O=C(NNc1nc2cc(F)ccc2n2c(CN3CC4CNCC4C3)ccc12)c1cnccn1 (stereo not drawn)
inactive: T-47D breast 37.8% | BT-549 breast 35.3% | MDA-MB-435 melanoma 26.1% | SW-620 colon 23% | MCF7 breast 12.2% | HCT-116 colon 16.4% | HCC-2998 colon 32.1% | KM12 colon 16.8%

CN1CCN(Cc2ccc(NC(=O)c3cncc(C#Cc4cnc5ccc(OCC(C)(C)O)nn45)c3)cc2C(F)(F)F)CC1
active: T-47D breast -17.6% | BT-549 breast -20.1% | MDA-MB-435 melanoma -86.8% | SW-620 colon -16.1% | MCF7 breast -66.3% | HCT-116 colon -51% | HCC-2998 colon -34.3% | KM12 colon 1.72%

C=C(C=O)[C@@H]1CC[C@]2(CO)CC[C@]3(C)[C@H](CC[C@@H]4[C@@]5(C)CCCNC(C)(C)[C@@H]5CC[C@]43C)[C@@H]12
active: SW-620 colon 1.41% | HCT-116 colon -63.8% | HCC-2998 colon -65.7% | KM12 colon 1.61%
inactive: T-47D breast 13.3% | BT-549 breast 74.3% | MDA-MB-435 melanoma 76.3% | MCF7 breast 12.7%

COc1c(N2CC3CCCNC3C2)c(F)cc2c(=O)c(C(=O)N/N=C/c3ccc(N(C)C)cc3)cn(C3CC3)c12 (stereo not drawn)
inactive: T-47D breast 95.5% | BT-549 breast 121% | MDA-MB-435 melanoma 94% | SW-620 colon 80.7% | MCF7 breast 44.1% | HCT-116 colon 31.3% | HCC-2998 colon 89.4% | KM12 colon 74.5%

COc1ccc(Cn2cc3c(c2-c2cc(OC)c(OC)c(OC)c2)CCc2c(CN4CCOCC4)noc2-3)cc1
active: MDA-MB-435 melanoma -19.9%
inactive: T-47D breast 61.5% | BT-549 breast 76.8% | SW-620 colon 30.4% | MCF7 breast 16.8% | HCT-116 colon 13.4% | HCC-2998 colon 21.3% | KM12 colon 16.9%

CC(=O)N1C(=S)NC(=O)C1CC(C)C (stereo not drawn)
inactive: T-47D breast 100% | BT-549 breast 115% | MDA-MB-435 melanoma 103% | SW-620 colon 102% | MCF7 breast 97.7% | HCT-116 colon 106% | HCC-2998 colon 108% | KM12 colon 101%

O=S(=O)(NC1c2ccccc2C[C@H]1O)c1ccc(Cl)cc1Cl (stereo partly drawn)
inactive: T-47D breast 93.7% | BT-549 breast 126% | MDA-MB-435 melanoma 94.1% | SW-620 colon 102% | MCF7 breast 95.5% | HCT-116 colon 98.1% | HCC-2998 colon 97% | KM12 colon 96.3%

CCc1nn2c(C)cc(C)nc2c1Cc1ccc(/C=C/CN2CCN(CCOCCOCCN3CCN(C/C=C/c4ccc(Cc5c(CC)nn6c(C)cc(C)nc56)cc4)CC3)CC2)cc1
inactive: BT-549 breast 79.7% | KM12 colon 35.2%
active: T-47D breast -36.4% | MDA-MB-435 melanoma -78.3% | SW-620 colon -50.4% | MCF7 breast -85.8% | HCT-116 colon -84.1% | HCC-2998 colon -61.9%

CCCCCc1ccc(S(=O)(=O)Nc2cccc(-c3csc(NC(=O)CN4CCN(C)CC4)n3)c2)cc1
inactive: T-47D breast 67.2% | BT-549 breast 93.4% | MDA-MB-435 melanoma 45.3% | SW-620 colon 46.5% | MCF7 breast 26.2% | HCT-116 colon 16.9% | HCC-2998 colon 14.8% | KM12 colon 65.8%

c1ccc(C(c2nc3ncncc3[nH]2)N2CSc3nc4ccccc4n3C2)cc1 (stereo not drawn)
inactive: T-47D breast 110% | BT-549 breast 102% | MDA-MB-435 melanoma 105% | SW-620 colon 98% | MCF7 breast 94.9% | HCT-116 colon 114% | HCC-2998 colon 107% | KM12 colon 94.4%

O=c1[nH]c(Sc2sc3ccc(Cl)cc3c2CBr)nc(=S)[nH]1
inactive: BT-549 breast 48.5% | MDA-MB-435 melanoma 15.1% | SW-620 colon 40.4% | MCF7 breast 15.2% | HCT-116 colon 38.6% | HCC-2998 colon 48.5% | KM12 colon 12.8%
active: T-47D breast -0.0992%

CN1CCN(Cc2ccc(NC(=O)c3cncc(C#Cc4cnc5ccc(NCCCO)nn45)c3)cc2C(F)(F)F)CC1
active: T-47D breast 1.95% | BT-549 breast -81.5% | MDA-MB-435 melanoma -39.8% | SW-620 colon -34.6% | MCF7 breast -34.5% | HCT-116 colon -83.6% | HCC-2998 colon -9.99% | KM12 colon -12.1%

C=CC(=O)N1CCC=C(c2cc3c(N[C@H](C)c4ccccc4)ncnc3[nH]2)C1
inactive: T-47D breast 29.7% | BT-549 breast 89.8% | MDA-MB-435 melanoma 74.5% | SW-620 colon 91.7% | MCF7 breast 49.5% | HCT-116 colon 71.8% | HCC-2998 colon 93.8% | KM12 colon 90.5%

CCO/C=N/C1=C(C#N)C(c2ccc(OC)cc2)c2sc3c(CC)cccc3c2O1 (stereo not drawn)
active: MDA-MB-435 melanoma -39.2%
inactive: T-47D breast 35.8% | BT-549 breast 63% | SW-620 colon 35.3% | MCF7 breast 24.6% | HCT-116 colon 24.1% | HCC-2998 colon 44.3% | KM12 colon 18.9%

COc1cc(OC)cc(C(=O)Nc2sc3c(c2C(N)=O)CCC(=O)C3)c1
active: T-47D breast 7.67% | HCT-116 colon 7.89%
inactive: BT-549 breast 11.1% | MDA-MB-435 melanoma 41.7% | SW-620 colon 18.6% | MCF7 breast 24.4% | HCC-2998 colon 88.3% | KM12 colon 12%

COc1cc(-c2nnc(SCc3ccc(O)c4ncccc34)n2-c2ccccc2)cc(OC)c1OC
inactive: BT-549 breast 12.8% | MDA-MB-435 melanoma 10.8% | SW-620 colon 10.3% | HCC-2998 colon 22.1% | KM12 colon 14%
active: T-47D breast -0.917% | MCF7 breast 2.01% | HCT-116 colon 5.72%

COC(=O)c1[nH]nc2c1C1(C(=O)c3cccc4cccc1c34)C(C#N)=C(N)O2 (stereo not drawn)
inactive: T-47D breast 104% | BT-549 breast 124% | MDA-MB-435 melanoma 106% | SW-620 colon 100% | MCF7 breast 84.3% | HCT-116 colon 101% | HCC-2998 colon 106% | KM12 colon 97.8%

COc1cc(Nc2c(C#N)cnn3cc(-c4cnn(CC(C)(C)O)c4)cc23)ccc1Cl
inactive: T-47D breast 45.1% | BT-549 breast 85.5% | MDA-MB-435 melanoma 38.3% | SW-620 colon 56.5% | MCF7 breast 48% | HCT-116 colon 40.2% | HCC-2998 colon 84.8% | KM12 colon 19.1%

O=C(NCCn1ccnc1)c1ccc(-c2nc3ccc4[nH]ncc4c3c3c2CCCC3)cc1
active: MDA-MB-435 melanoma -1.93%
inactive: T-47D breast 56% | BT-549 breast 44.2% | SW-620 colon 57.4% | MCF7 breast 20.5% | HCT-116 colon 37% | HCC-2998 colon 81.6% | KM12 colon 26%

O=C(NCCN1CCCC1)c1ccc(-c2nc3ccc4[nH]ncc4c3c3c2CCCC3)cc1
inactive: T-47D breast 23% | MDA-MB-435 melanoma 12.3%
active: BT-549 breast -33.4% | SW-620 colon 1.5% | MCF7 breast -9.45% | HCT-116 colon 1.82% | HCC-2998 colon -1.05% | KM12 colon 1.12%

COc1ccccc1C(=O)Nc1cccc2c1C(=O)C(=O)C=C2
inactive: T-47D breast 98.8% | BT-549 breast 96.3% | MDA-MB-435 melanoma 96.8% | SW-620 colon 94.2% | MCF7 breast 81% | HCT-116 colon 99% | HCC-2998 colon 122% | KM12 colon 99.3%

O=C1CCCc2nc(Nc3ccc(S(=O)(=O)Nc4ccc([N+](=O)[O-])cc4)cc3)ncc21
inactive: T-47D breast 105% | BT-549 breast 117% | MDA-MB-435 melanoma 104% | SW-620 colon 102% | MCF7 breast 95.2% | HCT-116 colon 108% | HCC-2998 colon 110% | KM12 colon 98.3%

COc1cc(-c2nn(C(C)(C)C)cc2-c2ccnc(NCCCNS(=O)(=O)c3ccccc3)n2)ccc1Cl
inactive: T-47D breast 82.3% | BT-549 breast 81.1% | MDA-MB-435 melanoma 84% | SW-620 colon 90.3% | MCF7 breast 70.1% | HCT-116 colon 59.9% | HCC-2998 colon 95.6% | KM12 colon 86.5%

CCCCNNC(=O)c1ccc(-c2cccc(F)c2F)cc1
active: T-47D breast 3.16%
inactive: BT-549 breast 58.6% | MDA-MB-435 melanoma 25.4% | SW-620 colon 20.7% | MCF7 breast 15.9% | HCT-116 colon 13.9% | HCC-2998 colon 37.9% | KM12 colon 44.6%

COc1cccc2c1CN(C(=O)c1ccc(O)c(C(=O)N3Cc4ccc(OCCC[P+](c5ccccc5)(c5ccccc5)c5ccccc5)cc4C3)c1)C2
inactive: T-47D breast 37.6% | BT-549 breast 65.9% | MDA-MB-435 melanoma 32% | SW-620 colon 70.5% | MCF7 breast 17.9% | HCT-116 colon 80.8% | HCC-2998 colon 47.9% | KM12 colon 44.4%
